We go through 5 compounds from PubChem BioAssay.

Test [1] can be described thus: compounds binding Alexa647 anti-His antibody – biochemical, small-molecule microarray, 635 nm fluorescence, artefact control for SMM control protein annotation, primary screen (AID 1128).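 Note: score merges feature fluorescence with signal-to-noise for each printed compound spot.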 The following applies: higher = more signal.
Test [2] concerns Human papillomavirus type 1a E7 protein (residues 1-88). Kind of test: HPV1a E7 small-molecule binders, primary screen, biochemical, small-molecule microarray, residues 1-88, 635 nm (AID 1129). The following applies: small-molecule microarray binding, fluorescence 635 nm; higher = more signal.
Test [3] deals with Focal adhesion kinase 1 (Homo sapiens) (UniProt Q05397). As to the kind of experiment: PTK2 protein binding on printed compound slides – biochemical, small-molecule microarray, 635/667 nm fluorescence, BSA, DTT, primary screen (AID 1130).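 Note: composite of spot emission at 667 nm and signal to noise over triplicate slides.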 The following applies: 635 nm fluorescence, higher = more signal.
Test [4] has as its system Fibrinogen (Alexa647-labelled). As to the kind of experiment: Alexa647-fibrinogen binding to printed small molecules – biochemical, small-molecule microarray, 635/667 nm fluorescence, artefact control for SMM control-protein annotation, profiling panel (AID 1131).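 Note: z-score merges 667 nm fluorescence with per-spot signal-to-noise over triplicate slides.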 To be noted: fibrinogen-A647 binding fluorescence, higher = more signal.
In test [5] the target is Follistatin (Homo sapiens) (UniProt P19883). As to the kind of experiment: FST protein binding to printed compounds – biochemical, small-molecule microarray, 635/667 nm fluorescence, primary screen (AID 1132). The following applies: 635 nm fluorescence, higher = more signal.
The target of test [6] is Fibroblast growth factor 2 (Homo sapiens) (UniProt P09038). Kind of test: basic fibroblast growth factor binding to printed compounds – biochemical, small-molecule microarray, 635/667 nm fluorescence, primary screen (AID 1133). To be noted: FGF2, fluorescence 635/667, higher = more signal.
Test [7] can be described thus: JC-1 mitochondrial potential readout, lung cancer cells – cell-based, A549, JC-1 fluorescence, basal, 24 h, 100 nL, profiling panel (AID 1138).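 Note: A549 lung adenocarcinoma cells under basal conditions with no added stimulus; test concentration not given here.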 To be noted: higher = more signal.
The next test deals with Lefty1. As to the kind of experiment: Lefty1 protein binding to printed compounds – biochemical, small-molecule microarray, 635/667 nm fluorescence, primary screen (AID 1139). To be noted: fluorescence 635/667, higher = more signal.
Test [8] concerns wheat germ agglutinin (Triticum aestivum), Alexa647-labelled. As to the kind of experiment: Alexa647-WGA lectin binding to printed small molecules – biochemical, small-molecule microarray, 635/667 nm fluorescence, artefact control for SMM control-protein annotation, profiling panel (AID 1140).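 Note: score merges 667 nm feature emission with signal to noise over triplicate slides.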 The following applies: WGA-A647 binding, 635 nm fluorescence, higher = more signal.
The target of test [9] is Luciferin 4-monooxygenase (Photinus pyralis) (UniProt P08659). As to the kind of experiment: inhibition of purified Photinus pyralis luciferase – biochemical, luminescence, purified enzyme, 2006 set, primary screen (AID 1141).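 Note: cell-free assay with purified firefly luciferase at 100 ng per well in PBS; test concentration not given here.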 To be noted: purified firefly luciferase, SteadyGlo luminescence, 30 min; higher = more signal, called active from +8 up or from −8 down.
Test [10] concerns Wnt5a (protein binding on small-molecule microarray). Kind of test: small molecules binding Wnt5a protein – biophysical, small-molecule microarray, 635/667 nm fluorescence, primary screen (AID 1142).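 Note: fluorescence read at 667 nm with signal to noise per printed feature.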 The following applies: 635 nm fluorescence, higher = more signal.
Test [11] is described as follows: ATP-based viability of Huh7 replicon cells – cell-based, CellTiter-Glo luminescence, basal, 48 h, cytotoxicity control for HCV replication inhibitor project, primary screen (AID 1143).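 Note: Huh7 hepatoma cells carrying a hepatitis C replication reporter with no stimulus; test concentration not given here.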 The following applies: higher = more signal, called active from +8 up or from −8 down.
Test [12] is described as follows: Pseudomonas biofilm growth suppression – PAO1 strain, BacTiter-Glo luminescence, LB-PBS, primary screen (AID 1144). To be noted: P. aeruginosa PAO1 biofilm, 12 h, higher = more signal.
A short description of test [13]: basal CRE-LacZ reporter activity in PC12 – cell-based, unstimulated, primary screen (AID 1145). To be noted: no forskolin, luminescence, 4.5 h, higher = more signal, called active from +8 up or from −8 down.
Test [14] is described as follows: forskolin-driven CRE-LacZ activity in PC12 – cell-based, CRE-LacZ reporter, forskolin-stimulated, primary screen (AID 1146).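 Note: PC12 cells with 6xCRE LacZ reporter stimulated by forskolin 10 µM; beta-galactosidase reporter signal reflecting CREB driven transcription.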 The following applies: luminescence, 4.5 h, higher = more signal, called active from +8 up or from −8 down.
Test [15] deals with Streptavidin (Streptomyces avidinii) (UniProt P22629). Kind of test: compounds binding control protein streptavidin – biophysical, small-molecule microarray, 635/667 nm fluorescence, artefact control for SMM compound annotation, primary screen (AID 1147).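 Note: signal reflects streptavidin binding to arrayed compounds as a control protein.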 The following applies: higher = more signal.
Test [16] can be described thus: probe aInhba binding on compound microarray – biochemical, small-molecule microarray, 635/667 nm fluorescence, primary screen (AID 1148).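 Note: score merges 667nm spot fluorescence with signal-to-noise for antibody binding to printed compounds.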 To be noted: higher = more signal.
Test [17] deals with Torsin-1A (Homo sapiens) (UniProt O14656). Kind of test: TOR1A wild-type binding on microarray – cell lysate, small-molecule microarray, lysate, 635/667 nm, primary screen (AID 1149). To be noted: COS7 hTOR1A-WT lysate, 635 nm fluorescence, higher = more signal.
The target is the same in test [18]. Kind of test: torsin A mutant lysate binding on microarrays – cell lysate, small-molecule microarray, COS7 lysate, 635/667 nm fluorescence, primary screen (AID 1150).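 Note: score pools 667 nm emission and signal to noise measuring lysate protein binding.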 To be noted: COS7 hTOR1A mutant lysate, 635 nm fluorescence, higher = more signal.
Test [19] has as its system Sonic hedgehog protein (Shh). Kind of test: Sonic hedgehog microarray binding compounds – biochemical, small-molecule microarray, 635/667 nm fluorescence, primary screen (AID 1151).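 Note: Shh protein binding to compounds spotted on small-molecule microarray slides; score combines spot fluorescence intensity with signal-to-noise across triplicate slides.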 The following applies: 635 nm fluorescence, higher = more signal.

The structures appear in SMILES notation. Activity calls are given as the source filed them. Unless noted, the rule behind the calls is not given here.

Chain of Fibroblast growth factor 2 (Homo sapiens) (P09038 whole entry, looked up): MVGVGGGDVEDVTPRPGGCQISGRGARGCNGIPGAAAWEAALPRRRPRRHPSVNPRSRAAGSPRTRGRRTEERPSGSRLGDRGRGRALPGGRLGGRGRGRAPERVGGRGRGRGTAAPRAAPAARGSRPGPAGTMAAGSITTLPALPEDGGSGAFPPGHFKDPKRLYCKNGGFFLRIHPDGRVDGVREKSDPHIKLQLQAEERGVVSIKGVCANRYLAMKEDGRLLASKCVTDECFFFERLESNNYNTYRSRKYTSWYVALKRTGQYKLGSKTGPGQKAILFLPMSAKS
Chain of Streptavidin (Streptomyces avidinii) (P22629 whole entry, looked up): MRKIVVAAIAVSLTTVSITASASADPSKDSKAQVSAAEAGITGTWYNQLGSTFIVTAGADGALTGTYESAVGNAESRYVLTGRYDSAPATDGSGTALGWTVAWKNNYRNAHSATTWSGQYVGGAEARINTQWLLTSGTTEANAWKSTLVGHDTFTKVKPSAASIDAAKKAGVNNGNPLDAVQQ
Chain of Focal adhesion kinase 1 (Homo sapiens) (Q05397 whole entry, looked up): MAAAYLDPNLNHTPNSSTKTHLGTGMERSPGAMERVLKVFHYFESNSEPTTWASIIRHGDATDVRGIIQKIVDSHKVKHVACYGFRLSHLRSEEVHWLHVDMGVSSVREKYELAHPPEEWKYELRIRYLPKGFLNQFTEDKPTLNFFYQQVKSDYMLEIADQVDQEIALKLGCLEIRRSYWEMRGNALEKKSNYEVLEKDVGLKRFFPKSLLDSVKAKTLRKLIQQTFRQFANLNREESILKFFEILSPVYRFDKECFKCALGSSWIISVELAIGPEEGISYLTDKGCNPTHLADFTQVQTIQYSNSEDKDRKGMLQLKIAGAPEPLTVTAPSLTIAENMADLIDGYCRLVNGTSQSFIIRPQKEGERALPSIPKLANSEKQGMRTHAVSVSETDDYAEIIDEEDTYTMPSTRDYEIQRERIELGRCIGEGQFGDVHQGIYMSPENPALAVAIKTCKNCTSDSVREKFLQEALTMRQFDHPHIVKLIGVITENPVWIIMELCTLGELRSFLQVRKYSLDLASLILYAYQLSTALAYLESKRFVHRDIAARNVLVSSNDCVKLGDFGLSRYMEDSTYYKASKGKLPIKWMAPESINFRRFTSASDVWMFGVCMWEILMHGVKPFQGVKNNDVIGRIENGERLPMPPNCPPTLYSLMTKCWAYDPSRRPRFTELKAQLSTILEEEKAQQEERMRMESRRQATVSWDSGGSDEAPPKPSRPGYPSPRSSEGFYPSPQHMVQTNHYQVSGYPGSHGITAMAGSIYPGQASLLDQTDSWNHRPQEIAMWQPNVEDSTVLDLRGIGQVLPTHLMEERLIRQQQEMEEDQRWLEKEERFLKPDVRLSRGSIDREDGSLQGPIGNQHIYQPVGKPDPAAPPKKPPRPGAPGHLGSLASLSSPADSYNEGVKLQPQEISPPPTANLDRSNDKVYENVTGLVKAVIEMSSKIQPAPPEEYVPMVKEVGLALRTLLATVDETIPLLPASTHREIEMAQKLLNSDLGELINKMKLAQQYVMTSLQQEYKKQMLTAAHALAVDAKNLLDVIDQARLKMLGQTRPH
Chain of Follistatin (Homo sapiens) (P19883 whole entry, looked up): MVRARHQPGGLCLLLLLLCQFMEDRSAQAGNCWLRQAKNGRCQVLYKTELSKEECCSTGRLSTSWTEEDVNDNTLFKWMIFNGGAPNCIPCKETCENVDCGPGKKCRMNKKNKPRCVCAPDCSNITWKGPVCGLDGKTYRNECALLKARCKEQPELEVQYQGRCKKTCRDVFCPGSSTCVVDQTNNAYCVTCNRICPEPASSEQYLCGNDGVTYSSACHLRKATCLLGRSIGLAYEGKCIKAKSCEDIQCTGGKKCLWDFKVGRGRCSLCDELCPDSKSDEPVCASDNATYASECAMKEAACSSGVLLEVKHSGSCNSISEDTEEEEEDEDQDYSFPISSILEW
Chain of Torsin-1A (Homo sapiens) (O14656 whole entry, looked up): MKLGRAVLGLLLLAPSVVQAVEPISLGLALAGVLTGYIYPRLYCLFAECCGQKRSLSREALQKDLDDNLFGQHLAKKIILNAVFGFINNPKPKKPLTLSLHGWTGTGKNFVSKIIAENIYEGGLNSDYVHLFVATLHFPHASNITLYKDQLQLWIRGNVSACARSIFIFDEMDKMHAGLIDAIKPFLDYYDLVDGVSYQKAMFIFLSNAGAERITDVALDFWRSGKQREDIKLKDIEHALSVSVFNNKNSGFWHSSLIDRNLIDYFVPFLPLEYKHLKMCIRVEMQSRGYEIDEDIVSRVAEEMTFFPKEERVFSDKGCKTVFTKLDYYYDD
Chain of Luciferin 4-monooxygenase (Photinus pyralis) (P08659 whole entry, looked up): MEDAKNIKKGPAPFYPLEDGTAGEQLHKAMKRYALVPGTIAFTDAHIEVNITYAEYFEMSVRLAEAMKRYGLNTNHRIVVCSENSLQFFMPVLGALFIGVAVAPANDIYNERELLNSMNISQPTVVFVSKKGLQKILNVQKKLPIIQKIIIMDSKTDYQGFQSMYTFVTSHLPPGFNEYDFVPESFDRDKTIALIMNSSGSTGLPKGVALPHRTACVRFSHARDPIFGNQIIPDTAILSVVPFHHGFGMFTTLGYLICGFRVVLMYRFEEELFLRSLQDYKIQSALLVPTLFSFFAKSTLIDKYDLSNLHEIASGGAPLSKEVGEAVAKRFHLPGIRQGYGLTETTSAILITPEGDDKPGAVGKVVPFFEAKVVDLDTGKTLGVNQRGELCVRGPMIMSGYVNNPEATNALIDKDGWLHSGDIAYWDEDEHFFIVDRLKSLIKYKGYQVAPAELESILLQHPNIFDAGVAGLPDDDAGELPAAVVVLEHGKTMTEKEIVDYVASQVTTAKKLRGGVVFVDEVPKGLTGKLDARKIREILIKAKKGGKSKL

In the case of `C=CCNC(=O)[C@H]1[C@@H]2C(=O)O[C@@H](c3ccccc3)[C@@H](c3ccccc3)N2[C@@H](c2ccc(O)cc2)[C@]12C(=O)N(C(=O)OCCOC)c1ccc(C#CC3=CCCCC3)cc12`, the composite z-score turned out to be 0.692 in test [1]; 1.22 in test [2]; 0.723 in [3]; 0.892 in test [4]; 0.379 in test [5]; 0.248 in test [6]. In addition, the composite z-score with Lefty1 was 0.484; in test [8] it was 0.583; in test [10], 0.411; in test [15] it was 0.841; in test [16] it was 0.935; with Torsin-1A (Homo sapiens) [17], 0.757. Besides, the composite z-score with Torsin-1A (Homo sapiens) [18] is 1.14; in test [19] it was 1.45. Besides, the z-score in test [7] was -0.76; in test [9], -0.54 (inactive); in [11], -3.95 (inactive); in test [12] it was 0.101 (inactive); in [13], -0.878 (inactive); in [14], -0.633 (inactive).

`C[C@H]1CC[C@@H](C(=O)O)N[C@@H]1c1ccc(C#CCN(C)C)cc1`: the composite z-score turned out to be 0.601 in [1]; 0.34 in test [2]; 0.0583 in test [3]; 0.54 in test [4]; 0.682 in test [5]; 0.453 in [6]. Moreover, the composite z-score with Lefty1 was 0.343; in test [8], 0.117; in [10], 0.163; in [15] it was 0.85; in test [16], -0.273; with Torsin-1A (Homo sapiens) [17], 0.363. Also, the composite z-score worked out at 0.323 with Torsin-1A (Homo sapiens) [18] and 0.427 in test [19]. The z-score was 1.04 in test [7]; -0.931 (inactive) in test [9]; 0.141 (inactive) in test [11]; -0.0379 (inactive) in test [12]; 1.83 (inactive) in test [13]; -1.12 (inactive) in test [14].

For the compound `COc1cccc([C@@H]2Oc3ccc(Br)cc3C(=O)[C@H]2O)c1`, the composite z-score stood at 0.26 in test [1]; 0.615 in [2]; 0.586 in [3]; 0.946 in test [4]; 0.453 in test [5]; 0.267 in test [6]. Also, the composite z-score was 0.732 in the test with Lefty1; 0.282 in [8]; 0.134 in test [10]; 0.286 in test [15]; -0.089 in test [16]; 0.561 in the test with Torsin-1A (Homo sapiens) [17]. The composite z-score turned out to be 1.1 in the test with Torsin-1A (Homo sapiens) [18] and 0.936 in test [19]. Moreover, the z-score in test [7] was 1.08; in test [9], -3.5 (inactive); in [11], -3.91 (inactive); in test [12] it was -0.591 (inactive); in test [13] it was 4.08 (inactive); in [14] it was 0.136 (inactive).

`CC(C)=NOCc1cccc(-c2cc(-c3ccccc3)no2)c1`: the composite z-score was determined as 0.545 in test [1]; 0.974 in test [2]; 0.882 in [3]; 0.464 in [4]; 0.973 in test [5]; 0.727 in test [6]. Besides, the composite z-score in the test on Lefty1 is 0.92; in test [8] it was 0.848; in test [10], 0.118; in [15], 0.468; in [16], 0.106; in the test with Torsin-1A (Homo sapiens) [17] it was 0.533. The composite z-score came to 0.247 with Torsin-1A (Homo sapiens) [18] and 0.826 in [19]. The z-score in test [7] was 0.732; in test [9], -0.158 (inactive); in test [11], 0.525 (inactive); in test [12], -0.14 (inactive); in [13] it was -0.437 (inactive); in test [14] it was 0.345 (inactive).

For the compound `[N-]=[N+]=NCc1ccccc1[C@@H]1OC(c2ccc(OCCCO)cc2)=N[C@]1(Cc1ccccc1)C(=O)N1CCOCC1`, the composite z-score in test [1] was found to be 2.32; in [2], 1.11; in test [3] it was 0.373; in [4], 0.998; in test [5], 1.15; in [6], 0.593. Moreover, the composite z-score in the test with Lefty1 stood at 0.115; in test [8], 1.26; in test [10], 0.599; in [15] it was 1.66; in test [16], 0.618; with Torsin-1A (Homo sapiens) [17] it was 3.2. Also, the results for the composite z-score (with Torsin-1A (Homo sapiens) [18]; in [19]) were 3.32 and 0.0283, respectively. In addition, the z-score in test [7] is 1.23; in [9], -0.633 (inactive); in test [11], -3.55 (inactive); in test [12] it was 0.369 (inactive); in [13], -0.0017 (inactive); in [14] it was 0.531 (inactive).
